The source of these data is PubChem BioAssay AID1645838 (ICCB-Longwood Screening Facility, Harvard Medical School, 2021).

A short description of this assay: modulators of mitochondrial supercomplex assembly, cell-based, luminescence, Hoechst nuclei count (AID 1645838).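 For all read-outs here: control cybrid cells.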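 For z-score: higher means more mitochondrial supercomplex formation.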 Conditions: Cells, luminescence/Hoechst cell count ratio, supercomplex reporter; for z-score: stronger effect = higher value; for cell count: measured here: cell number, Hoechst nuclei count.
[1] abbreviates: library stock concentration (final well concentration not given) 80 uM.
Setting [2] is: library stock concentration (final well concentration not given) 400 uM.
Setting [3] is: library stock concentration (final well concentration not given) 2 mM.
Where [4] appears, read: library stock concentration (final well concentration not given) 10 mM.
Where [5] appears, read: library stock concentration (final well concentration not given) 46 uM.
[6] abbreviates: library stock concentration (final well concentration not given) 278 uM.
Setting [7] is: library stock concentration (final well concentration not given) 1.67 mM.

“And” between values parts separate entries of the source, which are not always exact repeats. Identical values can stand only once. In all, about 2,000 compounds went through this assay and about 100 (5%) were called active. Cut-off read from the data, not from the text of the source: active = z-score above about 2; inactive = the rest. What follows is part of a selection rich in actives, with near analogues and random picks from the rest.

Take `CCCCc1ccc(O)cc1O`: the z-score is -0.0561 (inactive) under setting [1], -0.187 (inactive) under setting [2], -0.116 (inactive) under setting [3] and -0.378 (inactive) under setting [4]. The cell count is, setting by setting: under setting [1], 5090; under setting [2], 5680; under setting [3], 5060; under setting [4], 5370.

Consider `CCC1C(=O)N(C)c2cnc(Nc3ccc(C(=O)NC4CCC(N5CCN(CC6CC6)CC5)CC4)cc3OC)nc2N1C(C)C` (configuration not stated), for which the outcome by setting is: (library stock 80 µM) “inactive; censored for cell count”; (library stock 400 µM) “inactive; censored for cell count”; (library stock 2 mM) “inactive; censored for cell count”; (library stock 10 mM) “inactive; censored for cell count”.

As for `CC(C)c1ccc(-c2cc(=O)c3ccccc3o2)cc1`, the z-score runs as follows: under setting [1], 0.0844 (inactive); under setting [2], 1e-05 (inactive); under setting [3], -0.0931 (inactive); under setting [4], -0.264 (inactive). The cell count is 5390 under setting [1], 5660 under setting [2], 5670 under setting [3] and 5910 under setting [4].

In the case of `CCc1nc(N)nc(N)c1-c1ccc(Cl)cc1`, the z-score is -0.369 (inactive) under setting [5], -0.308 (inactive) under setting [6], -0.256 (inactive) under setting [7] and 2.87 (active) under setting [4]. The cell count under setting [5] stood at 6220, the cell count under setting [6] stood at 5950, the cell count under setting [7] worked out at 4990 and the cell count under setting [4] was 2210.

In the case of `Cc1nc(C(=O)N2CCCC2Cc2nnc(-c3ccccc3)o2)c(-c2ccccc2F)s1` (configuration not stated), the z-score runs as follows: under setting [1], -0.436 (inactive); under setting [2], -0.462 (inactive); under setting [3], -0.287 (inactive); under setting [4], -0.37 (inactive). Besides, the cell count is, setting by setting: under setting [1], 6270; under setting [2], 5950; under setting [3], 5640; under setting [4], 5740.

On to `CCCCC[C@H](O)/C=C/[C@H]1C(=O)C[C@H](O)[C@@H]1C/C=C\CCCC(=O)OCC(O)CO` (some centres not stated), for which the z-score was 0.539 (inactive) and the cell count was found to be 4970.

Regarding `CCCCC[C@H](O)/C=C/[C@@H]1[C@@H](C/C=C/CCCC(=O)O)[C@@H](O)C[C@H]1O`, the z-score is -0.886 (inactive) and -1.17 (inactive); the cell count is 5940 and 5560.

As for `CC(=O)Nc1ccc(C(=O)Nc2sc(Nc3ccccc3)nc2C(N)=O)cc1`, the z-score under setting [1] was 0.365 (inactive), the z-score under setting [2] was 0.37 (inactive), the z-score under setting [3] was 2.89 (active) and the z-score under setting [4] was 5.1 (active). Further, the cell count under setting [1] amounted to 5180, the cell count under setting [2] is 5070, the cell count under setting [3] was 3500 and the cell count under setting [4] was found to be 2950.

With `CC(=O)Nc1ccc(NC(=S)NC(=O)c2ccc(C(C)(C)C)cc2)cc1`, the z-score is 1.3 (inactive) and the cell count was found to be 5410.

As for `COc1ccc(C(=O)Nc2sc(Nc3ccccc3)nc2C(N)=O)cc1`, the z-score by setting is: under setting [1], 0.24 (inactive); under setting [2], 0.382 (inactive); under setting [3], -0.143 (inactive); under setting [4], 1.05 (inactive). Also, the cell count by setting is: under setting [1], 4690; under setting [2], 4800; under setting [3], 4780; under setting [4], 4300.

`CCCCC[C@H](O)CC[C@@H]1[C@@H](CCCCCCC(=O)O)[C@@H](O)C[C@H]1O`: the z-score is -0.187 (inactive) and the cell count was determined as 5660.

Turning to `COc1cc(Nc2ncc(F)c(Nc3ccc4c(n3)NC(=O)C(C)(C)O4)n2)cc(OC)c1OC`, the z-score reads like this: under setting [1], -0.348 (inactive); under setting [2], -0.268 (inactive); under setting [3], 0.433 (inactive); under setting [4], 2.15 (active). Besides, the cell count runs as follows: under setting [1], 4400; under setting [2], 3910; under setting [3], 3800; under setting [4], 1990.

Turning to `CCCCCCCCCCCCCCNC(=O)C1CCCCC1`, the z-score was -0.131 (inactive) and the cell count is 5060.

On to `COc1cc(C(C)C)c2c(c1)S(=O)(=O)N(COc1cc(=O)n3cccc(OCCN4CCCCC4)c3n1)C2=O`, for which the z-score runs as follows: under setting [5], -0.456 (inactive); under setting [6], -0.0963 (inactive); under setting [7], -0.654 (inactive); under setting [4], -0.644 (inactive). The cell count was 7070 under setting [5], 6790 under setting [6], 6790 under setting [7] and 5780 under setting [4].

`CN(C)C(=O)c1cc2cnc(Nc3ccc(N4CCNCC4)cn3)nc2n1C1CCCC1`: the z-score is, setting by setting: under setting [1], 0.288 (inactive); under setting [2], 0.657 (inactive); under setting [3], 1.74 (inactive); under setting [4], 2.33 (active). The cell count runs as follows: under setting [1], 5680; under setting [2], 5400; under setting [3], 4600; under setting [4], 3840.

As to `CC(=O)c1c(C)c2cnc(Nc3ccc(N4CCNCC4)cn3)nc2n(C2CCCC2)c1=O`, the z-score is -0.186 (inactive) under setting [5]; -0.0747 (inactive) under setting [1]; 0.0516 (inactive) under setting [6]; 0.049 (inactive) under setting [2]; 1.11 (inactive) under setting [7]; 0.264 (inactive) under setting [3]. For the same molecule, under setting [4], the z-score was -0.00116 (inactive) and 1.25 (inactive). Further, the cell count was determined as 4850 under setting [5]; 4290 under setting [1]; 4600 under setting [6]; 4340 under setting [2]; 3490 under setting [7]; 4140 under setting [3]. Under setting [4], the cell count is 4170 and 3080.

Regarding `CCCCC/C=C\C/C=C\C/C=C\C/C=C\CCCCN1C(=O)C=CC1=O`, the z-score is 0.0996 (inactive) and the cell count came out at 4710.

For `Nc1nc2c([nH]c(=O)n2[C@H]2C[C@H](O)[C@@H](CO)O2)c(=O)[nH]1`, the z-score was -0.23 (inactive) and the cell count came out at 5380.

Turning to `O=C(Nc1ccc(N2CCOCC2)cc1)c1n[nH]c2ccccc12`, the z-score by setting is: under setting [1], 0.294 (inactive); under setting [2], 0.396 (inactive); under setting [3], -0.44 (inactive); under setting [4], 0.0641 (inactive). For the same molecule, the cell count came out at 5020 under setting [1], 4770 under setting [2], 4900 under setting [3] and 4350 under setting [4].

Regarding `CCCCC[C@H](O)/C=C/[C@H]1C(=O)C[C@H](O)[C@@H]1CCCCCCCO`, the z-score was 0.644 (inactive) and the cell count was 4950.

In the case of `O=C(Nc1cccc(Nc2ncc(Br)c(NCCc3cnc[nH]3)n2)c1)N1CCCC1`, the outcome (library stock 10 mM) is “inactive; censored for cell count”. The z-score by setting is: under setting [5], -0.139 (inactive); under setting [1], -0.647 (inactive); under setting [6], 0.0145 (inactive); under setting [2], -0.129 (inactive); under setting [7], 3.24 (active); under setting [3], 0.129 (inactive). In addition, the cell count is 5940 under setting [5]; 4860 under setting [1]; 6000 under setting [6]; 4520 under setting [2]; 2060 under setting [7]; 3760 under setting [3].
